Bioassay records from PubChem BioAssay.
TTR transcr act – TTR transcription activation, primary screen; SH-SY5Y TTR promoter Gaussia luciferase, luminescence; 100% = recombinant luciferase protein wells; activation, % at 16.7 µM; 1.3% of 92,000 active;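 active means activation above the mean of all tested compounds plus 3 SD, cut at about 9.5% in these data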;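 further: cells exposed to compounds for one day before reading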
TTR inh HuH7 – HuH7 TTR transcription inhibition, counter-screen | inhibition, % at 16.7 µM | HuH7 TTR promoter-Gaussia luciferase reporter, luminescence | shares compounds with TTR transcr act | 4% of 1,100 active;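 active means average inhibition above the solvent-only control wells' mean plus 3 SD, cut at about 15% in these data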;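 further: inhibitors lower well luminescence so higher value means more inhibition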
TTR act confirm – confirmation of human transthyretin transcription activators; shares compounds with TTR transcr act; SHSY5Y TTR promoter Gaussia luciferase, luminescence; 100% = purified Lucia enzyme wells, no cells; activation, % at 16.7 µM; 1,100 tested, under 10 active;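 active means mean activation above a set limit taken from the earlier primary screen, cut at about 11% in these data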
Large screens that a line does not name were inactive (follow-up assays come after a bar, where shown). Shown is part of a subset that was picked to be rich in hits.

CCC1(CC)C(=O)Nc2ccccc21	none
O=C(N/C(=C\c1cccs1)C(=O)N1CCOCC1)c1ccco1	none
CCNC(=O)C[C@@H]1CC[C@H]2[C@@H](COC[C@H](O)CN2C(=O)C2CC2)O1	none
CCc1nn(CC(=O)N2CC(C)CC(C)C2)c(=O)c2cccn12 (stereo not given)	none
CC(CNCCCn1cnc2c(OCc3ccccc3)ncnc21)c1ccccc1 (stereo not given)	none
O=C(Nc1ccccc1C(F)(F)F)O[C@@H]1CC[C@@]23CCCN2C(=O)CCC[C@H]3C1	none
C[C@H]1[C@@H](OC(=O)NCc2ccccc2Cl)CC[C@@]23CCCN2C(=O)CCC[C@@H]13	none
COC(=O)C(CC(=O)CNC(=O)c1ccccc1)NC(=O)c1ccccc1 (stereo not given)	none
NNS(=O)(=O)c1ccc(Cc2ncc(C(F)(F)F)cc2Cl)s1	none
CS(=O)(=O)N(CC(=O)NC1CC1)C1CCCCC1	none
O=C(OCc1cn(Cc2cccc(Cl)c2)nn1)N1CCOCC1	none
O=C(NCCCc1ccccc1)[C@H](CO)NC1(C(=O)NCCc2c[nH]c3ccccc23)CCCCC1	none
c1ccc(NC2=NCCN2CC2CCC2)cc1	none
COC(=O)[C@]12C[C@H](CC(=O)NCc3cccs3)C(=O)N(Cc3cccc4ccccc34)C1=C[C@H](C1CCCC1)O[C@@H]2C	none
C1=CC2CCC1ON2c1ccccc1 (stereo not given)	TTR transcr act 17 | TTR inh HuH7 inactive | TTR act confirm inactive
C#CCNC(=O)C[C@H]1C[C@@]2(C(=O)OC)C(=C[C@H](C(C)(C)C)O[C@@H]2C)N(Cc2ccc(Cl)cc2Cl)C1=O	none
O=C1C2C3C=CC(C4CC34)C2C(=O)N1c1cccc2ccccc12 (stereo not given)	none
O=C(NC1CCCc2c1cnn2-c1ccc(F)cc1F)c1cccs1 (stereo not given)	none
COc1cccc(C(=O)C2CCCN(C(=O)c3ccc(C#CC(C)(C)O)cc3)C2)c1 (stereo not given)	none
COc1ccc(C2CC(c3cccs3)=NN2C(=S)Nc2ccccc2)cc1OC (stereo not given)	none
Cc1nn(-c2ccccc2)c(C)c1C(=O)NCCc1ccccc1	none
Fc1ccccc1Cn1ccc2ccc(-c3ccc4ccn(Cc5ccccc5F)c4c3)cc21	none
O=S1(=O)c2ccc(N3CCC[C@@H]3CO)cc2OCCCN1C1CC1	none
CN(C)c1ccc(NC(=O)Cn2ncn3c(cc4ccccc43)c2=O)cc1	none
C=CCOC(=O)C1C(=O)CC(C)(O)C(C(=O)OCC=C)C1c1ccc(N(C)C)cc1 (stereo not given)	TTR transcr act 25 | TTR inh HuH7 inactive | TTR act confirm inactive
Cc1nc(SCC(=O)N(C)c2ccccc2)[nH]c(=O)c1C	none
COc1cc(O)c([C@@H](CC(=O)N2CC(C)CC(C)C2)c2ccc3c(c2)OCO3)c(OC)c1 (stereo not given in full)	none
Cc1ccccc1OCC(=O)NNC(=O)CCc1ccccc1	TTR transcr act 10 | TTR inh HuH7 inactive | TTR act confirm inactive
COC(=O)Cn1c(=O)c(C)nc2ccccc21	none
CCC(c1nnnn1Cc1cccs1)N1CCN(C2CCCC2)CC1 (stereo not given)	none
O=C(COc1ncnc2cc([N+](=O)[O-])ccc12)NC(=O)NC1CCCCC1	none
CN(C)NC(=S)Nc1cccc(Cl)c1	none
CN1CCN(C(=O)/C(=C\c2cccs2)NC(=O)c2ccco2)CC1	TTR transcr act 9.7 | TTR inh HuH7 inactive | TTR act confirm inactive
NC1=NC[C@H](c2ccccc2)N1CC1CCCCC1	TTR transcr act 15 | TTR inh HuH7 inactive | TTR act confirm inactive
COC(=O)[C@H]1[C@@H](C)N(CCc2cc(OC)c(OC)c(OC)c2)C(=O)N[C@H]1c1ccccc1	none
CC1(c2nnnn2-c2ccc(F)cc2)CCCC(=O)N1CCc1c[nH]c2ccccc12 (stereo not given)	none
Cc1ccccc1NC(=O)/C(=C\c1cccs1)NC(=O)c1ccco1	none
Cc1cccc(N2CCN(C(=O)N3CCOCC3)CC2)c1C	none
COc1ccc2ccccc2c1-c1c(C(=O)c2ccc(Br)cc2)[nH]c(N)c1C(=O)NC1CCCCC1	none
COc1ccccc1N1CCN(C(c2cccs2)C(C)NC(=O)c2ccncc2)CC1 (stereo not given)	none
COc1ccc(S(=O)(=O)N(C)C[C@H]2Oc3cc(Br)ccc3S(=O)(=O)N([C@H](C)CO)C[C@H]2C)cc1	TTR transcr act 28 | TTR inh HuH7 inactive | TTR act confirm inactive
Cc1cc(C)c2c(N)c(C(=O)Nc3ccccc3Cl)sc2n1	TTR transcr act 12 | TTR inh HuH7 inactive | TTR act confirm inactive
O=C(NCc1ccccc1)c1cc2ccccc2oc1=O	none
O=S(=O)(NCc1cc(-c2ccccc2)no1)c1ccc(Cl)cc1	none
O=C(NC1CCC1)O[C@H]1CC[C@@]23CCCN2C(=O)CCC[C@H]3C1	none
O=C(O)Cc1n[nH]c(=O)c2ccccc12	none
Cn1c(=O)c2c(nc(SCC(=O)c3ccc(F)cc3)n2C)n(C)c1=O	none
COC(=O)c1ccc(NC(=O)COc2cccc(-n3cnnn3)c2)cc1	none
CC(C)(C)OC(=O)[C@H](Cc1ccccc1)NCC(=O)OCc1ccc(C(=O)NCc2ccccc2)cc1	none
Cc1cc(C)c2c(N)c(C(=O)Nc3ncc(C)s3)sc2n1	none
CCn1c(SCc2nc3ccccc3s2)nnc1-c1cccs1	TTR transcr act 15 | TTR inh HuH7 inactive | TTR act confirm inactive
CCCC1CCC2(CC1)CCC2OC(=S)NCc1cccc(F)c1 (stereo not given)	none
CCCNc1nc2c(c(=O)n(C)c(=O)n2C)n1Cc1cccc(C)c1	none
CCOC(=O)c1cc(S(=O)(=O)N2CCCC2)cn1C	none
CC1C(=O)N(Cc2cn(CCC3OCCO3)nn2)CCS(=O)(=O)N1Cc1ccc(-c2ccc(Cl)cc2)cc1 (stereo not given)	none
CC(C)c1csc(CN2CCC(n3nccc3NC(=O)Cc3ccccc3)CC2)n1	none
CC1(C)CC(=O)C(C=NCCN2CCN(C(=O)CCl)CC2)=C(O)C1	TTR transcr act 12 | TTR inh HuH7 inactive | TTR act confirm inactive
CCOC(=O)Nc1nc(-c2ccccc2)c(C(=O)c2ccc(Cl)cc2)s1	TTR transcr act 11 | TTR inh HuH7 23 | TTR act confirm inactive
CCN(CC)CCNS(=O)(=O)c1ccc2[nH]cc(C(=O)O)c(=O)c2c1	none
O=C1CCC[C@H]2Cc3nc4ccccc4cc3C[C@]23CCCN13	none
O=S(=O)(Nc1ccccn1)c1cnc(Cl)c(Br)c1	TTR transcr act 20 | TTR inh HuH7 inactive | TTR act confirm inactive
CCc1nnc(NC(=O)CSc2nnc(-c3cc4ccccc4cc3O)n2CCOC)s1	none
O=C(NC1CC1)C1CCN(c2ccc(S(=O)(=O)N3CCOCC3)cc2Cl)CC1	none
